Among the data in PubChem BioAssay are composite z-score and z-score values, retold here.

Activity calls are given as the source filed them.

The test system of assay [1] is Plasmodium falciparum Sir2 (PF13_0152, Sir2A). The assay is described as follows: pfSir2 binders on small-molecule microarrays, primary screen, biochemical, small-molecule microarray, 635 nm fluorescence (AID 1098).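 Further: score merges spot fluorescence intensity with its signal-to-noise ratio.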 Conditions: small-molecule microarray binding, fluorescence 635 nm; higher = more signal.
Assay [2] in a line: small-molecule microarray binders of probe aDKK1, primary screen, biochemical, biotinylated probe, 635/667 nm fluorescence (AID 1099).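 Further: score merges 667nm spot fluorescence with signal to noise across triplicate slides.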 Conditions: higher = more signal.
Assay [3] can be described thus: small-molecule microarray binders of probe aCHRDL2, primary screen, biochemical, biotinylated probe, 635/667 nm fluorescence (AID 1100). The note with it: higher = more signal.
A short description of assay [4]: splicing luciferase reporter signal modulators, primary screen, spliceosome inhibition project, cell-based, HEK293, splice +/- reporter (AID 1101).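 Further: HEK293 cells carrying a splicing-competent luciferase reporter gene; test concentration not given here.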 Conditions: luminescence, 24 h, higher = more signal, called active from +8 up or from −8 down. On the technique in general: Reporter assays use an easily measured gene product as a stand-in for the process of interest.

In assay [5] the target is Fibroblast growth factor 10 (Homo sapiens) (UniProt O15520). The assay is described as follows: FGF10 binders on small-molecule microarrays, primary screen, biochemical, small-molecule microarray, 635 nm fluorescence (AID 1102). Conditions: FGF10 binding, fluorescence 635 nm, higher = more signal.
For assay [6], the system named is glycogen synthase kinase-3 (GSK3A per assay name; protocol says GSK3B). Kind of assay: GSK3 binders on small-molecule microarrays, primary screen, biochemical, small-molecule microarray, 635 nm fluorescence, GSK3A (AID 1103). Further: the record names both GSK3A and GSK3B. The note with it: small-molecule microarray binding, fluorescence 635 nm; higher = more signal.
For assay [7], the target named is Epidermal growth factor receptor (Homo sapiens) (UniProt P00533). The assay is described as follows: EGFR binders on small-molecule microarrays, primary screen, biochemical, small-molecule microarray, 635 nm fluorescence (AID 1104).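 Further: score merges 667 nm emission intensity with spot signal to noise over triplicate slides.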 Conditions: EGFR binding, higher = more signal.
For assay [8], the target named is Follistatin-related protein 3 (Homo sapiens) (UniProt O95633). Kind of assay: FSTL3 binders on small-molecule microarrays, primary screen, biochemical, small-molecule microarray, 635 nm fluorescence (AID 1105).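 Further: score merges emission near 667 nm and signal to noise per printed spot across three slides.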 The note with it: FSTL3 binding, higher = more signal.
The target in assay [9] is Dickkopf-related protein 1 (Homo sapiens) (UniProt O94907). The assay is described as follows: DKK1 binders on small-molecule microarrays, primary screen, biochemical, small-molecule microarray, 635 nm fluorescence scan (AID 1106).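 Further: score merges emission near 667 nm with signal to noise over three replicate slides.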 The note with it: DKK1 binding, higher = more signal.
Assay [10] concerns Inhibin beta A chain (activin A). Kind of assay: INHBA (activin A) binders on microarrays, primary screen, biochemical, small-molecule microarray, 635 nm fluorescence scan (AID 1107).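 Further: mouse activin A protein probed at 4.33 µg/mL on printed slides; score merges bound-protein fluorescence near 667 nm with spot signal-to-noise.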 Conditions: small-molecule microarray binding, higher = more signal.
Assay [11] relates to Human papillomavirus type 1a protein E7 (residues 44-93). The assay is described as follows: HPV1a E7 fragment binders on microarrays, primary screen, biochemical, small-molecule microarray, residues 44-93, 635 nm fluorescence (AID 1108).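 Further: E7 fragment applied at 1 µg/mL in TBST for 1 h at 4 C; score combines spot fluorescence with its signal to noise ratio.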 The note with it: small-molecule microarray binding, fluorescence 635 nm; higher = more signal.
Assay [12] in a line: modulators of HCV replicon luciferase signal, primary screen, HCV replication inhibitor project, Huh7 cells, luciferase reporter (AID 1109).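 Further: huh7 hepatoma cells harbouring a luciferase neomycin HCV replicon reporter; luciferase luminescence as measure of HCV replicon replication; test concentration not given here.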 The note with it: 48 h, higher = more signal.
The target of assay [13] is Left-right determination factor 2 (Homo sapiens) (UniProt O00292). The assay is described as follows: LEFTY2 binders on small-molecule microarrays, primary screen, biochemical, small-molecule microarray, 635 nm fluorescence scan (AID 1110). Conditions: LEFTY2 binding, higher = more signal.
Assay [14] has as its target Calmodulin-1 (Homo sapiens) (UniProt P0DP23). The assay is described as follows: CALM1 binders on microarrays, EGTA buffer, profiling panel, biochemical, small-molecule microarray, Cy5-labelled CALM1 (AID 1111).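 Further: labelled calmodulin applied in Tris saline Tween buffer holding calcium plus EGTA and DTT.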 Conditions: Cy5-CALM1 binding fluorescence, higher = more signal.
For assay [15] the target is unchanged. The assay is described as follows: calcium-bound CALM1 binders on microarrays, profiling panel, artefact control for SMM control-protein annotation, biochemical, small-molecule microarray, Cy5-labelled CALM1, plus calcium (AID 1112).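 Further: score merges spot fluorescence with signal to noise from triplicate slides.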 Conditions: Cy5-CALM1 binding fluorescence, higher = more signal.
Assay [16] can be described thus: small-molecule microarray binders of probe aWnt5a, primary screen, biochemical, biotinylated probe, 635/667 nm fluorescence (AID 1113).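 Further: score merges 667 nm fluorescence intensity with signal-to-noise per printed feature.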 Conditions: higher = more signal.
Assay [17] is described as follows: small-molecule microarray binders of probe aShh, primary screen, biochemical, biotinylated probe, 635/667 nm fluorescence (AID 1114).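 Further: probe is biotin-labelled aShh protein from a stem cell growth factor screen; measures binding of labelled protein to compounds printed on the slide; score merges feature fluorescence at 667 nm with signal-to-noise.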 The note with it: higher = more signal.
A short description of assay [18]: small-molecule microarray binders of probe aNog, primary screen, biochemical, biotinylated probe, 635/667 nm fluorescence (AID 1115).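 Further: probe is biotinylated aNog protein used at 0.15 µg/mL for 1 h at 4 C; z-score combines 667 nm fluorescence of each spot with its signal to noise.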 Conditions: higher = more signal.
For assay [19], the target named is Torsin-1A-interacting protein 1 (Homo sapiens) (UniProt Q5JTV8). Kind of assay: LAP1 binders from COS7 cell lysate, primary screen, small-molecule microarray, 635/667 nm fluorescence (AID 1116). The note with it: COS7-hLAP1 lysate binding, 635 nm fluorescence, higher = more signal.
Assay [20] addresses Alpha-bungarotoxin (Bungarus multicinctus) (UniProt P60615). The assay is described as follows: alpha-bungarotoxin binders on microarray, profiling panel, artefact control for SMM control protein annotation, biochemical, small-molecule microarray, Alexa647 label, 635/667 nm fluorescence (AID 1117). The note with it: alpha-BTX-A647 binding fluorescence, higher = more signal.

Chain of Alpha-bungarotoxin (Bungarus multicinctus) (P60615 whole entry, looked up): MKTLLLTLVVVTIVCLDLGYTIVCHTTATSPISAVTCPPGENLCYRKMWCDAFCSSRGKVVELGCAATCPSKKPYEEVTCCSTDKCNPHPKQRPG
Chain of Torsin-1A-interacting protein 1 (Homo sapiens) (Q5JTV8 whole entry, looked up): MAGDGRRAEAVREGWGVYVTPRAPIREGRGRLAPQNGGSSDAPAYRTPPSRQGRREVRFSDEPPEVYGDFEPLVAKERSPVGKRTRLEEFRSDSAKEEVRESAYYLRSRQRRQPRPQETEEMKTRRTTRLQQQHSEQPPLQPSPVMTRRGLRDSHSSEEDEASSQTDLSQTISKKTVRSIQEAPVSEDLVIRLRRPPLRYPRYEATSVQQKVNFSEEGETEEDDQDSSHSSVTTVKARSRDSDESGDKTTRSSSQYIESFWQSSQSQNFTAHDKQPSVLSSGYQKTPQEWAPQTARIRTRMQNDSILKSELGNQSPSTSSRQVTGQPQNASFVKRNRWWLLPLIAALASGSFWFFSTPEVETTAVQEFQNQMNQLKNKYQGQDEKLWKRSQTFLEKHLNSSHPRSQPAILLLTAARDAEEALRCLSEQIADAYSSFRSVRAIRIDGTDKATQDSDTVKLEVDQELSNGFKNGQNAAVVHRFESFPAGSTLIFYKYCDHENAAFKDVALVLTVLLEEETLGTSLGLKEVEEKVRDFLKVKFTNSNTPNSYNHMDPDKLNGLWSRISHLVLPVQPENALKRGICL
Chain of Fibroblast growth factor 10 (Homo sapiens) (O15520 whole entry, looked up): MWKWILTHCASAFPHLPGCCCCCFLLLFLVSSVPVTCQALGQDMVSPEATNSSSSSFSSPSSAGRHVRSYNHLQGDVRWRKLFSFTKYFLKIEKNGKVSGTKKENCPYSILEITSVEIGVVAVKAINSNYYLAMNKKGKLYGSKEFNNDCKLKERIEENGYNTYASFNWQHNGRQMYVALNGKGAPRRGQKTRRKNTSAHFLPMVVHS
Chain of Left-right determination factor 2 (Homo sapiens) (O00292 whole entry, looked up): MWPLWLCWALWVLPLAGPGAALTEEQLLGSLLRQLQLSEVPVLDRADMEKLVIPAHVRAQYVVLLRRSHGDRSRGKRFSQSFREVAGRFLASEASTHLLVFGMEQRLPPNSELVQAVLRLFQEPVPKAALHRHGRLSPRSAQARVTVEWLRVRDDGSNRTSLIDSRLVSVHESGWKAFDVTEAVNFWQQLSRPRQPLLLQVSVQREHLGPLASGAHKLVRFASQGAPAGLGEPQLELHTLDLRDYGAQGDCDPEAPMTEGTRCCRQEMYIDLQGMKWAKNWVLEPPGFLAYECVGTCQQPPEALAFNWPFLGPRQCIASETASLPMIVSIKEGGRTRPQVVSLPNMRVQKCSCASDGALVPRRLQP
Chain of Follistatin-related protein 3 (Homo sapiens) (O95633 whole entry, looked up): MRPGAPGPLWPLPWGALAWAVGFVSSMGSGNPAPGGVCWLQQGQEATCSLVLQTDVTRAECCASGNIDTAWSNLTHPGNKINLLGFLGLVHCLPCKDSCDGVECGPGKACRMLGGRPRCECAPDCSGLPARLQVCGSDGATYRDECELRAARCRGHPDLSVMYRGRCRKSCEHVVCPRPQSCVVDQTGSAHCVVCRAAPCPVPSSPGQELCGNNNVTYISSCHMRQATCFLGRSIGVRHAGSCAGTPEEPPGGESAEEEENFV
Chain of Epidermal growth factor receptor (Homo sapiens) (P00533 whole entry, looked up): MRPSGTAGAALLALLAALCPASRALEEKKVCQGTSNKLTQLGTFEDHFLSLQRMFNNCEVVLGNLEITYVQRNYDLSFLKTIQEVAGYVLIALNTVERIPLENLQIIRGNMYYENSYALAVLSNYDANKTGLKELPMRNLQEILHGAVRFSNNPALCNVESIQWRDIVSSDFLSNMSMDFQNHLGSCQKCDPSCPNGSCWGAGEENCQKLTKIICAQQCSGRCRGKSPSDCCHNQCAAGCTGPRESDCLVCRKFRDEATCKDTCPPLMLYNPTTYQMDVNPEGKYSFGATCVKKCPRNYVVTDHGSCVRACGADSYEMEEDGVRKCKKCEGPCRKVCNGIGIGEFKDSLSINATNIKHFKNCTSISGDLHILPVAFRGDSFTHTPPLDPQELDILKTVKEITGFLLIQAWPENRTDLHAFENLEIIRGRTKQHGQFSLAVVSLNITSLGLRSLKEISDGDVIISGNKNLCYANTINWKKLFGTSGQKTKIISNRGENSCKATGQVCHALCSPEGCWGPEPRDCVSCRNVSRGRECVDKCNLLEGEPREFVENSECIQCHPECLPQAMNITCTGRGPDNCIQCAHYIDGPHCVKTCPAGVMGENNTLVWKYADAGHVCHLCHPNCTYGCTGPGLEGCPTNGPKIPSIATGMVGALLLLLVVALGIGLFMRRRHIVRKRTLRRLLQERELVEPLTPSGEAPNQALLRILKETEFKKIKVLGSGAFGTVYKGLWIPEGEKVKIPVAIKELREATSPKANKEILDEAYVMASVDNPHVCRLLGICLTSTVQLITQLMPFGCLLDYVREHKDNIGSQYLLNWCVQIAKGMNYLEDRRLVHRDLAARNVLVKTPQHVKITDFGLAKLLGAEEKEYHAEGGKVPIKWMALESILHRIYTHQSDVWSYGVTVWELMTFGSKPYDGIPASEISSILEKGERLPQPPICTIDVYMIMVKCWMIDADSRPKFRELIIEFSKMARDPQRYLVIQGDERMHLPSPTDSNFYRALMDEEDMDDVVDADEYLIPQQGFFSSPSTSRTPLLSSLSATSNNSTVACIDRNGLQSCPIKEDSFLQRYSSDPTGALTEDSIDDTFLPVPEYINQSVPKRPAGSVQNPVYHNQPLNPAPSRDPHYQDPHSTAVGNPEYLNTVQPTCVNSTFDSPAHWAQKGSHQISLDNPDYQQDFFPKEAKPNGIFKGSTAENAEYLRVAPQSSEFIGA
Chain of Dickkopf-related protein 1 (Homo sapiens) (O94907 whole entry, looked up): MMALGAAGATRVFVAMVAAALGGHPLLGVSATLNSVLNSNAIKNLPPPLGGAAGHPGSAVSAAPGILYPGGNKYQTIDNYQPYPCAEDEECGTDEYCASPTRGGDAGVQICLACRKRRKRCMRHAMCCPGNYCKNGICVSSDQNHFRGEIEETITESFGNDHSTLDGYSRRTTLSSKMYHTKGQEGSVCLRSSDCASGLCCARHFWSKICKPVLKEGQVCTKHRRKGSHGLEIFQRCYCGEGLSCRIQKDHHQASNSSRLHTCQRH

Consider `COCCOC(=O)N1C(=O)[C@@]2(c3ccccc31)[C@H](C(=O)Nc1nc3ccccc3s1)[C@H]1C(=O)O[C@H](c3ccccc3)[C@H](c3ccccc3)N1[C@@H]2c1ccc(OCCO)cc1`, for which the composite z-score in assay [1] amounted to 1.11; in [2] it was 0.186; in assay [3], 0.54; in assay [5], 1.26; in assay [6], 1.3; in assay [7], 0.331. Moreover, the composite z-score in [8] came out at 1.11; in assay [9], 0.427; in [10] it was 0.464; in assay [11], 1.37; in assay [13] it was 0.382; in assay [14], 1.31. The composite z-score is 0.773 in assay [15]; 0.135 in assay [16]; -0.0626 in [17]; 0.544 in [18]; 0.96 in assay [19]; 1.6 in assay [20]. Also, the figures for the z-score in assay [4] and in assay [12] were -0.128 (inactive) and -2.05, respectively.
On to `COC(=O)C[C@H]1O[C@]2(C(=O)N(Cc3ccccc3)c3ccc(NC(C)=O)cc32)[C@@H](C)[C@@H]1[Si](C)(C)c1ccc(OC)cc1`, for which the composite z-score in [1] was 0.407; in [2], -0.097; in assay [3], -0.362; in assay [5], 0.802; in [6] it was 0.985; in [7], 0.474. The composite z-score is 0.719 in [8]; 0.599 in [9]; 0.25 in [10]; 0.866 in assay [11]; 0.104 in [13]; 0.403 in assay [14]. In addition, the composite z-score in assay [15] is -0.352; in [16], -0.096; in assay [17], -0.2; in assay [18], 0.188; in assay [19] it was 0.538; in assay [20] it was 0.226. In addition, the values for the z-score in assay [4] and in assay [12] were -0.703 (inactive) and -2.23, respectively.
Take `COC(=O)c1ccc(C23CC2(C(NP(=O)(c2ccccc2)c2ccccc2)c2ccccc2)C3)cc1` (stereo not given): the composite z-score is 0.36 in assay [1]; 1.83 in assay [2]; 1.39 in assay [3]; 0.831 in [5]; -0.0094 in [6]; 0.134 in assay [7]. Besides, the composite z-score in assay [8] was 0.835; in assay [9], -0.63; in assay [10], 0.893; in assay [11], 1.31; in assay [13], -0.0656; in assay [14] it was 2.35. Besides, the composite z-score in assay [15] is 0.696; in assay [16] it was 0.195; in assay [17], 0.484; in assay [18], -0.708; in assay [19], 2.58; in assay [20], 1.38. Besides, the z-score in [4] is -3.03 (inactive); in assay [12], -1.17.
`O=C1N(CCS(=O)(=O)c2ccccc2)Cc2ccccc2C[C@]12N=C(c1ccc(OCCCO)cc1)O[C@@H]2c1ccccc1`: the composite z-score in assay [1] amounted to 1.24; in assay [2] it was 0.467; in [3] it was 0.655; in assay [5], 1.4; in [6], 1.3; in [7], 0.477. The composite z-score in [8] was 1.18; in [9] it was 0.784; in [10], 1.4; in [11] it was -0.183; in assay [13] it was 0.947; in assay [14] it was 2.54. Further, the composite z-score was determined as 0.422 in assay [15]; 0.122 in assay [16]; 0.21 in [17]; 1.21 in assay [18]; 1.88 in assay [19]; 1.59 in assay [20]. The z-score in assay [4] is -1.46 (inactive); in assay [12], -2.19.
Take `COCCOC(=O)N1C(=O)[C@@]2(c3cc(C#CC4=CCCCC4)ccc31)[C@H](C(=O)NC[C@H](O)c1ccccc1)[C@H]1C(=O)O[C@H](c3ccccc3)[C@H](c3ccccc3)N1[C@@H]2c1ccc(O)cc1`: the composite z-score was determined as 1.14 in [1]; 0.298 in assay [2]; 0.124 in assay [3]; 1.22 in assay [5]; 1.3 in [6]; 0.663 in assay [7]. The composite z-score in assay [8] stood at 1.41; in assay [9], 1.06; in [10] it was 1.01; in assay [11], 1.38; in assay [13], 0.693; in assay [14], 1.1. Besides, the composite z-score in assay [15] is 0.274; in assay [16], -0.163; in assay [17], -0.0055; in assay [18], 0.996; in assay [19], 0.949; in [20] it was 1.13. Besides, the results for the z-score in [4] and in [12] were -1.06 (inactive) and -1.84, respectively.
With `COCCOC(=O)N1C(=O)[C@@]2(c3ccccc31)[C@H](C(=O)NC[C@H](O)c1ccccc1)[C@H]1C(=O)O[C@H](c3ccccc3)[C@H](c3ccccc3)N1[C@@H]2c1ccc(OCCO)cc1`, the composite z-score in assay [1] was 1.38; in [2], 0.0185; in assay [3], -0.131; in assay [5] it was 1.08; in assay [6] it was 1.27; in assay [7], 1.13. The composite z-score in [8] stood at 1.51; in [9], 1.01; in [10], 0.955; in [11] it was 1.11; in assay [13], 0.965; in assay [14] it was 0.932. The composite z-score was -0.373 in [15]; -0.0263 in [16]; 0.0723 in [17]; -0.466 in [18]; 1.13 in assay [19]; 0.247 in assay [20]. The results for the z-score in assay [4] and in [12] were -1.81 (inactive) and -1.33, respectively.
